Compound activity as filed in PubChem BioAssay.
Most compounds without a hit are left out; they make up all but 0.87% or so of the library.
RECQ1 inh-1: RECQ1 (human) helicase inhibition | P46063 | RECQ1 DNA unwinding, red fluorescence kinetic read | Potency, µM (titrated, usually from 57.3 µM), for the others: at the highest dose activity, negative = inhibition, most hits filed as inhibitors | 0.54% of 240,000 active | AID 2549;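 also: plate controls were vehicle for no effect and no enzyme for full effect; nearly all actives have a fitted effect of over 30% in size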
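RECQ1T1 50 nM; forked duplex (20 bp + 30-nt ss tails) 200 nM, ATP 2 mM final; pH 8.0, 2 mM MgCl2, 2.5 ug/ml poly(dI-dC); 15 min compound preincubation; discontinuous kinetic read over 2 h at RT.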
BLM inh: Bloom syndrome helicase (human) inhibition | recombinant BLM DNA unwinding, fluorescence dequenching | AID 2528 | Potency, µM (top dose mostly 56.1 µM), for inactives: at the top dose activity change, negative = inhibition, usual class: inhibitors | 0.2% of 350,000 active;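 also: plate controls were vehicle for no effect and no enzyme for full effect; nearly all actives have a fitted effect of over 35% in size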
KAT2A inh: GCN5L2 (KAT2A) acetyltransferase inhibition | Q92830 | GCN5L2 HAT assay, ThioGlo1 CoA-SH fluorescence | Potency, µM (highest dose often 58.9 µM), for the others: at the top dose activity change, negative = inhibition, most hits filed as inhibitors | 0.21% of 390,000 active
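Preincubate 20nM GCN5L2 with compound 15 min, RT → add 50uM ThioGlo1 + 75uM H3(1-25) + 70uM acetyl-CoA → read fluorescence 0 and 20 min. Primary qHTS; fluorescent artifacts likely.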
APE1 inh: APE1 (human) endonuclease inhibition. 0.35% of 350,000 active. P27695. Potency, µM (top dose mostly 65.8 µM), for the others: at the highest dose activity change, negative = inhibition, usual class: inhibitors. recombinant APE1, TAMRA/BHQ-2 abasic DNA cleavage fluorescence;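 also: plate controls were vehicle for no effect and reference inhibitor for full effect; nearly all actives have a fitted effect of over 55% in size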
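Activity was derived from the fluorescence gain between first and third kinetic reads (60 s intervals, ex 525/em 598 nm) after 50 nM THF-abasic TAMRA/BHQ-2 duplex was added to 0.75 nM APE1 preincubated 15 min with compound.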
TDP1 inh: inhibitors of human tyrosyl-DNA phosphodiesterase TDP1; recombinant TDP1, AlphaScreen DNA substrate cleavage; Potency, µM (top dose mostly 130 µM), for inactives: top-dose activity change, negative = inhibition, most hits filed as inhibitors; 0.28% of 350,000 active; also: nearly all actives have a fitted effect of over 40% in size
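Recombinant E. coli-expressed Tdp1 (1 nM) preincubated with compound 15 min at RT, then 5'-biotin/3'-phosphotyrosine-FITC DNA substrate (15 nM) added for 5 min. AlphaScreen beads (10 ug/ml) added, 10 min RT; tyrosine-FITC cleavage read as signal loss.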
RECQ1 conf: confirmation of human RECQ1 helicase inhibitors. Potency, µM (series often up to 229 µM), without a hit: top-dose activity change, negative = inhibition, actives largely listed as inhibitors. RECQ1 helicase DNA unwinding, fluorescence. shares compounds with RECQ1 inh-1. 28% of 610 active; also: nearly all actives have a fitted effect of over 45% in size
ADP FP counter: counter-screen for RECQ1 inhibitors: ADP displacement; shares compounds with RECQ1 inh-1; ADP fluorescence polarization displacement counterscreen; Potency, µM (series often up to 228 µM), without a hit: at the highest dose activity change, negative = inhibition, actives largely listed as inhibitors; 27% of 530 active; AID 2711; also: nearly all actives have a fitted effect of over 45% in size
RECQ1 inh-2: blocks human RECQ1 DNA unwinding | recombinant RECQ1 DNA unwinding, red fluorescence | shares compounds with RECQ1 inh-1 | 15% of 1,100 active | Potency, µM (top dose mostly 119 µM), inactives show at the top dose activity, negative = inhibition, most hits filed as inhibitors | AID 504841; also: nearly all actives have a fitted effect of over 50% in size
* = called active by the depositor; [ ] = another dose, or the depositor's remark. Calls follow the shape of the dose curve; as a rule, active = well fitted curve in the direction sought with a large enough effect; inconclusive = small, poorly fitted or top-dose-only effect, or another doubt; inactive = no such curve, though single readings can be large; an effect the other way counts as inactive or inconclusive. Unless noted, % is scaled to controls: 0 for no effect and ±100 for the full control effect; potency is read from the fitted curve at half-maximal effect.

Results for Fc1ccc(Nc2ncnc3onc(-c4ccc(Cl)cc4)c23)cc1Cl ?
BLM inh: -8%; KAT2A inh: 1%; TDP1 inh: -1%

Results for O=C(N/N=C/c1ccc[nH]1)c1ccccc1O ?
RECQ1 inh-1: 3.5µM*; BLM inh: -4%; KAT2A inh: -1%; APE1 inh: 18%; TDP1 inh: 0%; RECQ1 conf: 8%[114 µM]; ADP FP counter: 14%[91.9 µM]

Results for O=c1c(O)c(-c2ccc(O)c(O)c2)oc2c(OC3OC(CO)C(O)C(O)C3O)c(O)cc(O)c12 (configuration not stated) ?
RECQ1 inh-1: 15%; BLM inh: -9%; KAT2A inh: -19%; APE1 inh: 12%; TDP1 inh: 9%[56.1 µM]

Results for COc1ccc(C2=Nn3c(nnc3-c3ccccc3C(F)(F)F)SC2)cc1O[C@H]1CCOC1 ?
APE1 inh: 22%

What do the screens show for `O=C(CNC(=O)c1ccc(S(=O)(=O)N2CCCC2)cc1)N/N=C/c1ccc(Cl)cc1Cl`?
RECQ1 inh-1: -6%; BLM inh: 3%; KAT2A inh: -9%; APE1 inh: -3%; TDP1 inh: 5%; RECQ1 conf: -7%; ADP FP counter: 6%

How did Cn1c(=NC(=O)c2ccc(S(=O)(=O)N3CCCc4ccccc43)cc2)sc2cc(S(C)(=O)=O)ccc21 do in these assays?
RECQ1 inh-1: -2%; BLM inh: 0%; KAT2A inh: -6%; APE1 inh: -1%; TDP1 inh: -2%

How did CCN(CC)S(=O)(=O)c1ccc2c(c1)nc(CCC(=O)O)n2CC do in these assays?
RECQ1 inh-1: inactive; BLM inh: 4%; KAT2A inh: -3%; APE1 inh: -1%; TDP1 inh: 0%; RECQ1 conf: 10%; ADP FP counter: 5%

What do the screens show for `Cc1ccc(NC(=S)NC(=O)c2sc3ccccc3c2Cl)c(C(=O)O)c1`?
RECQ1 inh-1: 7%; BLM inh: -14%; KAT2A inh: -3%; APE1 inh: -3%; TDP1 inh: 2%; RECQ1 conf: 89µM*; ADP FP counter: inconclusive

What do the screens show for `Cc1nc(C(=O)Nc2cccc(Cl)c2)nn1-c1cc(OC(C)C)c(Cl)cc1Cl`?
RECQ1 inh-1: 35µM*; BLM inh: -9%; KAT2A inh: -2%; APE1 inh: -4%; TDP1 inh: -3%; RECQ1 inh-2: -13%

Results for COc1cccc([C@H]2Oc3ccc(OC)cc3/C(=N\O[C@@H]3O[C@H](COC(C)=O)[C@H](OC(C)=O)[C@H](OC(C)=O)[C@H]3OC(C)=O)[C@@H]2O)c1 ?
RECQ1 inh-1: -1%[11.5 µM]; BLM inh: -3%[12.4 µM]; APE1 inh: -4%[12.4 µM]; TDP1 inh: 6%[21 µM]

Results for Cc1ccc(NC(=O)c2ccc(OCc3c(C)noc3C)cc2)cc1 ?
RECQ1 inh-1: 10%; BLM inh: -1%; KAT2A inh: 0%; APE1 inh: -9%; TDP1 inh: 3%; RECQ1 conf: 4%; ADP FP counter: 50µM*

Results for C=C(C)C1CCC2(C(=O)O)CCC3(C)C(CCC4C5(C)C(C=O)C(O)C(C)(C)C5CCC43C)C12 (configuration not stated) ?
RECQ1 inh-1: inactive; BLM inh: -10%; KAT2A inh: -27%; APE1 inh: inconclusive

Results for C=CCn1c(C)cc(C(=O)Cn2ncc(Cl)c(Cl)c2=O)c1C ?
RECQ1 inh-1: 10µM*; BLM inh: -24%; KAT2A inh: -24%; APE1 inh: inconclusive; TDP1 inh: -3%; RECQ1 inh-2: -22%

Results for CCOc1ccccc1Nc1nnc(SCC(=O)Nc2ccc3[nH]c(=O)[nH]c3c2)s1 ?
RECQ1 inh-1: inactive; BLM inh: -14%; KAT2A inh: 17%; APE1 inh: -11%; TDP1 inh: 8%
